# Results published in PubChem BioAssay AID651616 (The Scripps Research Institute Molecular Screening Center, 2012).
# About 4,400 (79%) of roughly 5,600 compounds were called active. Rule as the data show it: active = inhibition above about 27%; inactive = the rest. So high a share suggests a set chosen from earlier hits. The list is a sample of the results.
# Biological target: Fructose-bisphosphate aldolase (Mycobacterium tuberculosis (strain ATCC 25618 / H37Rv)) (UniProt P9WQA3)
# Test: M. tuberculosis aldolase blockers, biochemical, fluorescence, strain H37Rv, confirmation (AID 651616);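 also: 0% = vehicle wells and 100% = reference inhibitor wells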
# Settings: purified M. tuberculosis FBA, fluorescence read-out, at 1 µM, stronger effect = higher value
# Fructose-bisphosphate aldolase (Mycobacterium tuberculosis (strain ATCC 25618 / H37Rv)), sequence (P9WQA3 whole entry, looked up): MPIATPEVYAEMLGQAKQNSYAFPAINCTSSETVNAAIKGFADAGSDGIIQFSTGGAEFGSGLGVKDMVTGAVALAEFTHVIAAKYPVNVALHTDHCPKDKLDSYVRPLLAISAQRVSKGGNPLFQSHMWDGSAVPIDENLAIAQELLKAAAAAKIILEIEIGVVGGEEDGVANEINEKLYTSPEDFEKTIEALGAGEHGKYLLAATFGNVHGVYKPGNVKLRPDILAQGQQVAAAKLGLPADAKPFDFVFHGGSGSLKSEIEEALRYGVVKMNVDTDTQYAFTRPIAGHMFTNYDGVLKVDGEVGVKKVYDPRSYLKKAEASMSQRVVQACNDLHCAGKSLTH
row,SMILES,inhibition
1,COc1ccc(-n2cc(CN(C)Cc3n[nH]c(=O)[nH]3)c(-c3cccc(F)c3)n2)cc1,44.3% (active)
2,COc1ccc(-c2cc(C(=O)N(C)Cc3ccccc3)c3ccccc3n2)cc1,-2.17% (inactive)
3,CCOc1c2ccc(C(=O)NC3CCCc4ccccc43)cc2nn1CC (stereo unspecified),21.6% (inactive)
4,c1cc(-c2ccc3[nH]ccc3c2)n2ccnc2c1,79.6% (active)
5,CCOc1ccc(-c2nnc(-c3ccco3)o2)cc1,106% (active)
6,CC(C)n1c(-c2cccs2)nc2ccccc21,87% (active)
7,COCCCNC(=S)N(CCN(C)C)Cc1cc2cc3c(cc2[nH]c1=O)OCCO3,43.2% (active)
8,COc1ccc2c(c1)cc1n2CCN=C1NN,108% (active)
9,CCN(C(=O)COC(=O)c1ccc(COc2ccc3c(C)cc(=O)oc3c2)cc1)C1CCS(=O)(=O)C1 (stereo unspecified),4.73% (inactive)
10,Cn1c(-c2ccco2)nc2cc3ccccc3cc21,46.4% (active)
11,CN1C(=O)c2ccc(NC(=O)c3c(F)c(F)c(F)c(F)c3F)cc2C1=O,"822% [above what the read-out allows, likely interference] (active)"
12,CCCC1OC23CCCCC2C(C#N)(C#N)C1(C#N)C(=N)O3 (stereo unspecified),-0.85% (inactive)
13,CCCCn1c(-c2cccc(C)c2)nc2cc3[nH]c(=O)c(C(C)C)nc3cc21,34.1% (active)
14,COc1cc2nc(N3CCN(C(=O)[C@@H]4CCCO4)CC3)nc(N)c2cc1OC,109% (active)
15,CCOC(=O)c1[nH]c2ccc(OC)cc2c1NC(=O)N1CCOCC1,130% (active)
16,CN(C)CCCNC(=O)c1ccc2[nH]c3ccccc3c2c1,103% (active)
17,CC(=O)N1C(=O)/C(=C2\SC(=S)N(NC(=O)c3ccc(O)cc3)C2=O)c2ccccc21,10.4% (inactive)
18,COc1ccc2c(c1OC)C(=O)N(c1ncn[nH]1)C2,85.2% (active)
19,CCC(C)N(C(=O)COC(=O)C1C(C(=O)OC)=C(C)NC(C)=C1C(=O)OC)C1CCS(=O)(=O)C1 (stereo unspecified),172% (active)
20,NC(=O)C1CCN(C(=O)COc2ccc3c4c(c(=O)oc3c2)CCC4)CC1,-0.32% (inactive)
21,CC1(C)CC(=O)c2cc(OCC(=O)NCC3CCCO3)ccc2O1 (stereo unspecified),-1.83% (inactive)
22,COC(=O)c1noc(C)c1-c1ccnn1C(=O)c1ccc(Cl)cc1,57.6% (active)
23,O=C(CCC(=O)N/N=C/c1ccc(Br)o1)N/N=C/c1ccc(Br)o1,110% (active)
24,O=C(Nc1nncs1)c1ccccc1NS(=O)(=O)c1cccs1,141% (active)

row,SMILES,inhibition
1,COc1ccc2[nH]c3c(=O)n(Cc4ccco4)cnc3c2c1,8.42% (inactive)
2,CC(C)c1nc(N2CCOCC2)c(C#N)c2c1COC(C)(C)C2,37.2% (active)
3,O=C(NCc1ccccc1)c1onc(CSc2nc3ccccc3[nH]2)c1C(=O)NCc1ccccc1,74.2% (active)
4,CCC(=O)Nc1c(S(=O)(=O)c2ccccc2)c2nc3ccccc3nc2n1Cc1ccccc1,173% (active)
5,CCOc1c2ccc(C(=O)NCc3ccc4c(c3)OCO4)cc2nn1C,107% (active)
6,CCCc1cc(=O)n2[nH]c(C)c(-c3ccc(Cl)cc3)c2n1,123% (active)
7,CCCCOc1ccc(-c2nnc(-c3ccco3)o2)cc1,174% (active)
8,COc1cc(C(F)(F)F)nc2c(Br)c(C(C)(C)C)nn12,66.4% (active)
9,Cc1cc(C)c2nc(-c3ccco3)cc(C(=O)O)c2c1,3.93% (inactive)
10,CCOC(=O)N1CCN(C(=O)c2cc3c(ccc4ccccc43)oc2=O)CC1,4.05% (inactive)
11,Brc1cnc2ccccc2c1N1CCCCC1,83.3% (active)
12,CC12CCC(C(=O)N3CCN(c4ncccn4)CC3)(c3nc4ccccc4nc31)C2(C)C (stereo unspecified),195% (active)
13,CN(C(=O)c1cc2c(=O)n3ccccc3nc2s1)C1CCCCC1,50.9% (active)
14,CC(C)(C)NC(=O)COc1ccc(CNc2ccc3[nH]c(=O)[nH]c3c2)cc1,1.48% (inactive)
15,CC(=O)Nc1ccc(-c2nc3ccccc3o2)cc1,8.14% (inactive)
16,CN(C)c1ccc(/C=N/NC(=O)C(O)c2ccc(Br)cc2)cc1 (stereo unspecified),72.9% (active)
17,COc1cc(OC)cc(C(=O)Nc2ccc(-c3nc4ccccc4o3)c(O)c2)c1,148% (active)
18,CCc1cc(=O)oc2cc(C)cc(OCC(=O)N3CCC[C@@H]3C(=O)O)c12,83.3% (active)
19,Cc1ccc(C2Nc3cccc4cccc(c34)N2)cc1,177% (active)
20,Cc1ccc(S(=O)(=O)N2C[C@@H](C)[C@]3(C2)[C@H](O)[C@H](OC(=O)NCc2ccccc2)C[C@H]2C(=O)N(c4ccccc4)C(=O)[C@H]23)cc1,9.3% (inactive)
21,CCCS(=O)(=O)Nc1c(C(=O)O)[nH]c2ccccc12,54.9% (active)
22,CCOc1ccc2nc(NCCNS(=O)(=O)c3ccccc3)c(C#N)cc2c1,19.6% (inactive)
23,CCCn1c(=O)c(-c2ccccc2)c(O)c2ccccc21,94.4% (active)
24,C=CCn1c(N)c(C(=O)OCC(C)C)c2nc3ccccc3nc21,73.3% (active)

row,SMILES,inhibition
1,O=C1CC2(CCCCC2)Oc2ccc(OCC(=O)N3CCOCC3)cc21,4.05% (inactive)
2,COc1ccc2oc(=O)c(C(=O)NCc3ccccn3)cc2c1,10.3% (inactive)
3,Cc1ccc(-c2nc3ccccc3c(=O)n2-c2ccc(Br)cn2)cc1,98.1% (active)
4,O=C(O)/C=C/c1cn(-c2ccccc2)nc1-c1cccs1,92.4% (active)
5,COc1ccc(NC(=O)CN(C)C(=O)c2cc(-c3ccc(C)o3)nc3ccccc23)cc1,79.1% (active)
6,Cc1c(CCC(=O)O)c(=O)oc2cc(OCc3ccc(Br)cc3)ccc12,4.1% (inactive)
7,CC(C)(C)OC(=O)NNc1c2ccccc2nc2ccccc12,-3.52% (inactive)
8,CC(C)n1ncc2c(C(=O)NCc3ccccc3CN(C)C)cc(C3CC3)nc21,144% (active)
9,COc1ccc2sc(-c3ccc(N(C)C)cc3)c(-c3ccc4cc[nH]c4c3)c2c1,59.8% (active)
10,CN(C(=O)c1ccccn1)c1nnc(-c2ccccn2)s1,"618% [above what the read-out allows, likely interference] (active)"
11,CCOC(=O)c1c(-c2ccccc2)oc2ccc(OCC(N)=O)cc12,148% (active)
12,Fc1ccc(COc2cccc(-c3n[nH]c(=S)o3)c2)cc1,169% (active)
13,CCOC(=O)N1CCC(NC(=O)c2cnn3ccccc23)CC1,42.5% (active)
14,C[C@H]1CN([C@@H](C)CO)C(=O)c2cc(Br)cnc2O[C@H]1CN(C)S(=O)(=O)c1cccs1,8.79% (inactive)
15,CCNC(=S)Nc1ccc2c(c1)c(=O)n(C)n2Cc1ccc(Cl)cc1,3.5% (inactive)
16,O=C(Nc1ccc2nccnc2c1)c1ccco1,"692% [above what the read-out allows, likely interference] (active)"
17,CN1c2ccc(C=O)c3c(C=O)ccc(c23)N(C)C1(C)C,21.7% (inactive)
18,CC[C@@H](C)[C@H](NC(=O)CCc1c(C)c2cc3c4c(oc3c(C)c2oc1=O)CCCC4)C(=O)O,88.9% (active)
19,COc1ccc2c3c(c(=O)oc2c1OCC(=O)C(C)(C)C)CCCC3,60.2% (active)
20,COCc1cc(=O)oc2cc(NS(=O)(=O)c3ccc(C)cc3)ccc12,62.7% (active)
21,CCOc1c2ccc(C(=O)NCc3ccc(OC(F)(F)F)cc3)cc2nn1C,106% (active)
22,COc1cccc(NC(=O)CN(C)CC(=O)Nc2ccc3c(c2)CCC3)c1,89% (active)
23,COc1ccccc1NC(=O)COc1ccc(C(=O)OCC(=O)N(C(C)C)C(C)C)cc1OC,0.36% (inactive)
24,CNc1nc(-c2ccccc2)cc(-c2ccccc2)n1,76.6% (active)

row,SMILES,inhibition
1,CC1(C)Cc2c(C#N)c(SCc3nc4ccccc4[nH]3)nc(N3CCOCC3)c2CO1,-3.68% (inactive)
2,COc1ccc(-c2ccc(C(=O)NCCN3CCOCC3)c3occc23)c(C)c1,72% (active)
3,Cc1cc(S(=O)(=O)c2cc3ccc(O)c(C)c3oc2=O)ccc1F,44.7% (active)
4,CN(C)S(=O)(=O)c1ccc(N/C=C(\[N+](=O)[O-])S(=O)(=O)c2ccccc2)cc1,2.34% (inactive)
5,c1ccc2c(NC3C4CC5CC(C4)CC3C5)nc(N3CCOCC3)nc2c1 (stereo unspecified),134% (active)
6,CCN1CCN(C(=O)c2cc3cc4ccc(OC)cc4nc3s2)CC1,96.2% (active)
7,Cc1ccc(-c2nc3ccccc3[nH]c2=O)cc1,74.3% (active)
8,Cc1cc(OCc2cc(C(=O)O)oc2C)c2c3c(c(=O)oc2c1)CCCC3,151% (active)
9,CC[C@@H]1Cc2cc(O)ccc2C2=C1c1ccc(O)cc1C[C@H]2CC,109% (active)
10,Cc1cc(C)c(-c2c(O)c3ccccc3n(C)c2=O)c(C)c1,78.7% (active)
11,COc1ccc(CNC(=O)c2c[nH]c3c(OC)cc(OC)cc3c2=O)cc1,-2.04% (inactive)
12,O=C(NCCc1ccccc1)c1ccc2c(c1)N(Cc1ccccc1)CCS2,42.5% (active)
13,CCCNC(=O)c1c(N)n(-c2ccc(S(N)(=O)=O)cc2)c2nc3ccccc3nc12,25.9% (inactive)
14,CCCc1cc(=O)oc2c(C)c(OCC(=O)N3CCC(C(=O)O)CC3)ccc12,-5.02% (inactive)
15,CS(=O)(=O)Nc1ccc(C2=NN(S(C)(=O)=O)C(c3cccs3)C2)cc1 (stereo unspecified),2.17% (inactive)
16,CC(C)=NN1C(=O)c2ccccc2NC1(C)C,178% (active)
17,Cc1cc(C)c2c(NC(=O)C3CC3)nn(C)c2n1,87.2% (active)
18,Cc1cc(=O)n2[nH]c(-c3cccc(Cl)c3)cc2n1,107% (active)
19,CCOC(=O)c1cc2cc(C)ccc2[nH]1,50.4% (active)
20,Cc1cc(C)c2c(n1)nn1c(-n3ccnc3)cc(C)nc21,-3.81% (inactive)
21,COC(=O)CSc1nc(C)c2ccc(OC)cc2n1,-3.91% (inactive)
22,COCCCn1c(C(=O)NC2CCCCC2)cc2c(=O)n3cccc(C)c3nc21,66.3% (active)
23,COc1cccc(NC(=O)CN(C)C(=O)/C=C/c2cc(OC)ccc2OC)c1,105% (active)
24,Cc1cccc(NC(=O)c2sc3nc(N4CCOCC4)c4c(c3c2N)CCCC4)c1,108% (active)
